Experimental data taken from paper PMC4336329 (PLoS ONE, 2015).
In all, about 310,000 compounds went through this assay and about 14,000 (4.5%) showed an effect of 50% or more. The effect is printed as a negative number. What follows is part of a selection rich in strong results, with near analogues and random picks from the rest.

Target: human ether-à-go-go-related gene (hERG) potassium channel (human, UniProt Q12809)
Assay: primary screen, population patch clamp on CHO cells stably expressing hERG; higher = less effect of the substance
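Further: peak tail current of the secondary pulse compared with the same well before compound.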

Sequence of human ether-à-go-go-related gene (hERG) potassium channel (Q12809 whole entry, looked up): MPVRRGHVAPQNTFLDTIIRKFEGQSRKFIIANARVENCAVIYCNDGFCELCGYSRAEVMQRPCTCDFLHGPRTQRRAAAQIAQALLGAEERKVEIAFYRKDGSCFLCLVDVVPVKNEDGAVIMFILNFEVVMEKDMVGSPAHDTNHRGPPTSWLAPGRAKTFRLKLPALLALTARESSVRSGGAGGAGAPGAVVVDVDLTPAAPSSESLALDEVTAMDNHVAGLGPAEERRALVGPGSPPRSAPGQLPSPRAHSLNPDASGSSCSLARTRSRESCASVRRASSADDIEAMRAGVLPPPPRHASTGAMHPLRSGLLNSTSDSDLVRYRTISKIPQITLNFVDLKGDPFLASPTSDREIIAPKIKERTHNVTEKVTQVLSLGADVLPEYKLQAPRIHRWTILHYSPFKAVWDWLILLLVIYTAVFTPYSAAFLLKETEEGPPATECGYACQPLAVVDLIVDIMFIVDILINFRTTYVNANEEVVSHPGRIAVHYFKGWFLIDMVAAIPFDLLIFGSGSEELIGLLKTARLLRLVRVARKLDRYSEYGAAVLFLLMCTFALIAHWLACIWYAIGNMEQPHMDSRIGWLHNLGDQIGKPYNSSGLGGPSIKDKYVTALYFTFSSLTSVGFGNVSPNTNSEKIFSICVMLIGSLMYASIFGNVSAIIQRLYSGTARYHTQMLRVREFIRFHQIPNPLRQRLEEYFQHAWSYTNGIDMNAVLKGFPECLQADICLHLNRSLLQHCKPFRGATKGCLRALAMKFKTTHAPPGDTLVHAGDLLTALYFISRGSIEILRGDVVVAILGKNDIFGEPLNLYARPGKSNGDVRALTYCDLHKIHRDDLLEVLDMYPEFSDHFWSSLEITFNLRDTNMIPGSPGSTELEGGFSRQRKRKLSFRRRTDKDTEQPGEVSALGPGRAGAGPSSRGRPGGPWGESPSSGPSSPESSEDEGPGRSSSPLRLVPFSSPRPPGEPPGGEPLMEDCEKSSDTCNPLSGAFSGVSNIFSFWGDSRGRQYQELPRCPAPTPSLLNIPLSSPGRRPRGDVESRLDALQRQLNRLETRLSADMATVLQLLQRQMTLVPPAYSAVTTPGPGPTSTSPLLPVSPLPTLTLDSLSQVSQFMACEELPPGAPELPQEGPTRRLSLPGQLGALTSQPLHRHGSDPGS

SMILES	hERG current change (%, negative = inhibition) at 10uM
CC1CCCCN1C(=O)c1c([N+](=O)[O-])cnn1C (stereo not drawn)	18.7%
CCCN(CCC)CCNC(=O)c1cc2c(C)nc3ccccc3c2o1	-29.7%
Cc1cc(F)ccc1NC(=O)CCCN(C)S(=O)(=O)c1ccc(F)cc1	-5.3%
COc1ccc(C2=NOC3(CC(=O)N(c4ccc(C)cc4)C3=O)C2)c(OC)c1 (stereo not drawn)	4.08%
OCC[C@H]1C[C@H](O)[C@@H](O)[C@@]2(OCc3ccccc32)O1	8.35%
O=C(CCc1c[nH]c2ccccc12)NCc1ccco1	32.4%
CCOc1cc2[nH]c(=O)n(CCCC(=O)NCc3ccco3)c(=O)c2cc1OCC	5.83%
CN(C)S(=O)(=O)c1ccc(N2CCCC2)c(C(=O)Nc2nc3ccc(F)cc3s2)c1	-37.1%
O=C(N/N=C/c1cc([N+](=O)[O-])ccc1O)Nc1ccccc1	18.2%
Cc1ccc(S(=O)(=O)NC(CC(=O)O)c2ccccc2)c(C)c1 (stereo not drawn)	5.52%
O=C(/C=C/c1ccc(F)cc1)N1CCCc2ccccc21	-62.7%
Cc1ccccc1C(=O)NC1CCN(Cc2nnnn2Cc2ccc(F)cc2)CC1	-40.9%
CCOC(=O)CSc1nc2ccccc2c(=O)n1CCN1CCOCC1	-50.3%
Cc1ccsc1-c1nc(C(N)=O)c2[nH]c(=O)n(-c3ccc(Cl)cc3)c2n1	1.51%
Cn1cnc(S(=O)(=O)NCc2ccccc2)c1	2.77%
COc1ccc(C2c3c(ccc4ccccc34)Oc3ncn4nc(-c5ccco5)nc4c32)cc1 (stereo not drawn)	-12.4%
Cc1cc(NCc2ccccc2)c2ccccc2n1.Cl	-67.5%
COc1cccc(CNC(=O)Cc2ccc(Br)cc2)c1	5.59%
O=C(Nc1ccc(Nc2ccncc2)cc1)c1ccc([N+](=O)[O-])cc1	-59.5%
CCOc1ccccc1NS(=O)(=O)c1ccc2c(c1)NC(=O)CCS2	-46%
CC(C)c1ccc2oc(=O)cc(CN3CCN(c4ccccc4)CC3)c2c1	-10.4%
CCOC(=O)Cc1nnc(NC(=O)c2ncn[nH]2)s1	-9.4%
CNc1ccc(C2(O)C(=O)c3ccccc3C2=O)cc1	-66.1%

SMILES	hERG current change (%, negative = inhibition) at 10uM
O=c1[nH]c(=O)n(-c2cccc(F)c2)c(O)c1/C=C1\C=Nc2ccccc21	14%
CC(=NCC1CCCO1)c1c(O)n(-c2ccc(C)cc2)c(=O)[nH]c1=O (stereo not drawn)	-8.18%
COc1ccccc1NC(=O)C(C)N(C)CCOc1ccccc1 (stereo not drawn)	16.5%
COc1ccccc1N1CCN(c2ncnc3sc(C(=O)NCC4CCCO4)c(C)c23)CC1 (stereo not drawn)	-5%
CSc1nc(C)cc(-n2ccc(=O)[nH]c2=O)n1	-3.54%
CC(C)C(OC(=O)CN1C(=O)COc2ccccc21)C(=O)NC1CCCCC1 (stereo not drawn)	-9.89%
Cc1cccc(NC(=O)CN2CCOCC2)c1C	13.9%
O=c1c2ccccc2nc(-c2ccco2)n1CCCn1ccnc1	-53.9%
CC(=O)n1cc([C@@H]2C=C(C(=O)N3CCN(Cc4ccc5c(c4)OCO5)CC3)O[C@H](OCCCCO)C2)c2ccccc21	-50.2%
Cc1ccc(CN2CCN(Cc3cnc(C)s3)CC2CCO)cc1 (stereo not drawn)	-19.4%
C(=N\Nc1nc(N2CCCC2)nc(N2CCCC2)n1)/c1ccncc1	2.85%
Brc1ccccc1C1=Nn2c(nnc2-c2ccccc2)SC1	14.5%
COc1ccc(N2CCN(C(=O)COC(=O)CCc3ccccc3)CC2)cc1	-0.829%
Cc1nc(C)c(-c2ccc(SCc3cccc(F)c3)nn2)s1	-50.6%
O=C(Nc1ccc(Oc2ccc(NC(=O)c3ccco3)c(NC(=O)c3ccco3)c2)cc1)c1ccco1	-13.5%
O=C(Nc1ccccn1)c1cccc(S(=O)(=O)N2CCOCC2)c1	-6.45%
Cc1ccc(S(=O)(=O)Nc2c(C(=O)O)[nH]c3ccccc23)c(C)c1	8.39%
CN(C)S(=O)(=O)N1CCN(CC(O)COc2ccc(-c3ccccc3)cc2)CC1 (stereo not drawn)	-27.3%
CC1CCC2(CC1)NC(=O)N(CC(=O)NCc1cccs1)C2=O (stereo not drawn)	1.95%
COc1ccc(-c2nnc(SCC(=O)N3CCOCC3)o2)cc1	-1.92%
CCOC(=O)C1CCN(CCC(=O)Nc2ccc(C)cc2)CC1	-32.4%
CCOc1ccc(Cl)cc1CNCCCSc1ncccn1	-37.3%
